High-throughput results deposited in PubChem BioAssay by several laboratories.
In the library only some 3.9% were active in any assay of this set; here they are far more common.
Yeast superoxide – caloric restriction mimetics inhibiting age-related superoxide in yeast; S. cerevisiae aged cells, superoxide DHE fluorescence; active compounds read low; 0.18% of 330,000 active; superoxide response (% of plate mean), % at 10 µM;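 active means superoxide response under a set limit, about three screen SD below normal, cut at about 65% in these data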;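 further: yeast aged for seven days with compound at 30 °C before DHE staining; 100% = average MFI of all compound-treated wells on the plate with controls excluded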
HIF act – HIF pathway transcriptional activation; U2OS HRE-luciferase reporter, luminescence; normalized: DMSO 0%, desferrioxamine 100%; activation, % at 7.5 µM (by protocol); 0.32% of 300,000 active;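 active means mean activation of at least 10% of the iron chelator positive control signal, with at least half of replicates also reaching 10%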
PLC-gamma1 inh – blocks human PLC-gamma1 enzyme activity | P19174 | purified PLC-gamma1, fluorogenic substrate, fluorescence | inhibition, % at 12.2 µM | 0.84% of 370,000 active | AID 720700; in the data active means inhibition above about 9.5%
PLCb3 inh – blocks human PLC-beta3 enzyme activity; Q01970; 0.18% of 370,000 active; Purified PLC-beta3, fluorogenic substrate, fluorescence; inhibition, % at 12.2 µM; AID 720704; in the data active means inhibition above about 11%;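 further: 0% = median of compound wells on plate and 100% = full blocker control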
HGIII-sPLA2 inh – Blocks human group III sPLA2 activity | Q9NZ20 | QFRET BODIPY PC-A2 liposome hydrolysis, fluorescence | inhibition, % at 12.2 µM | 0.56% of 370,000 active | AID 743126;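 active means inhibition above mean plus 3 SD of compounds lying within the high and low control bounds, cut at about 19% in these data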;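 further: 0% = median of test compound wells and 100% = no enzyme DMSO wells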
AHR act – human AHR activation; P35869; AID 2796; 2.5% of 320,000 active; AHR-responsive luciferase reporter cells, luminescence; activation, % at 5 µM; in the data active means activation above about 47%;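 further: 0% = vehicle wells and 100% = reference agonist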
sPLA2 confirm – human GIII-sPLA2 inhibition, confirmation; 34% of 2,000 active; recombinant hGIII-sPLA2, BODIPY PC-A2 QFRET fluorescence; shares compounds with HGIII-sPLA2 inh; inhibition, % at 12.2 µM;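 active means mean inhibition across triplicates above the hit cutoff set in the earlier primary screen, cut at about 19% in these data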;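 further: 0% = enzyme with DMSO and 100% = DMSO wells lacking enzyme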
535nm interf – 535nm fluorescence interference, HGIII-sPLA2 counter-screen. inhibition, % at 12.2 µM. shares compounds with HGIII-sPLA2 inh. BODIPY FL product fluorescence interference, QFRET. 8.5% of 2,000 active. AID 743282;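 active means average inhibition above the solvent-only control mean plus 3 SD, cut at about 6% in these data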;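 further: 0% = DMSO with substrate plus product and 100% = DMSO with substrate alone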
The depositor's hits bear a star; nt = no result shown.

SMILES	Yeast superoxide	HIF act	PLC-gamma1 inh	PLCb3 inh	HGIII-sPLA2 inh	AHR act	sPLA2 confirm	535nm interf
COc1nc(NCc2ccco2)nc(N2CCC(C)CC2)n1	87	0	2	3	-16	11	nt	nt
COc1cc(/C=C(/C#N)c2nc3ccccc3[nH]2)ccc1OCC(=O)Nc1ccccc1C	90	nt	-14	-14	-2	7	nt	nt
O=C(O)c1nn2c(C(F)(F)F)cc(-c3cccs3)nc2c1Cl	95	0	-39	-51	16	0	nt	nt
Clc1cccc(Cl)c1CSc1nnc2ccccn12	104	1	-5	-8	19*	2	1	-1
O=C(N/N=C/c1ccncc1)c1cccc(NC(=O)c2ccc(Cl)cc2)c1	103	0	-1	-2	-25	1	nt	nt
O=C(NC(=S)NCc1cccnc1)c1ccc([N+](=O)[O-])cc1	105	0	-2	2	4	25	nt	nt
CCCCc1ccc(Nc2nc(CCC)cc(=O)[nH]2)cc1	123	-1	-3	-1	-13	36	nt	nt
O=C(NC1CCCCC1)C(c1ccc2ncccc2c1)N(Cc1ccccc1)C(=O)c1cccs1 (stereo not given)	95	-1	2	-2	-8	0	nt	nt
CC(=O)N1CCc2cc(S(=O)(=O)NCCC(=O)NCc3ccccc3)ccc21	nt	nt	-2	-1	-7	nt	nt	nt
Nc1ncnc2c1ncn2[C@@H]1O[C@H](CNC(=O)[C@@H](N)Cc2ccc(C(=O)c3ccccc3)cc2)[C@@H](O)[C@H]1O	nt	nt	3	6	14	nt	nt	nt
Cc1nn(CC(=O)Nc2ccc(C(=O)N3CCCCC3)cc2)c(=O)c2ccccc12	107	0	1	-2	0	1	nt	nt
CCCS(=O)(=O)c1c(S(=O)(=O)CCC)c2cnccn2c1C(=O)c1ccc(F)cc1	112	0	-5	-3	19*	0	3	-10
O=S(=O)(Nc1cccc(-c2nc3cccnc3s2)c1)c1ccc2c(c1)CCCC2	155	0	-13	-15	-4	16	nt	nt
COc1ccc(CCNC(=O)c2cnc3ccccn3c2=O)cc1	91	1	-25	-37	21*	19	-5	-4
NS(=O)(=O)c1ccc(N=Nc2c(O)c(C(=O)O)cc3ccccc23)cc1	107	-5	-12	-21	33*	6	25*	-2
COc1ccc(-c2c(Cc3ccccc3)nc(NC(=O)c3ccccc3)n2C)cc1	nt	nt	-5	-12	19*	nt	11	-7
COc1cc(CNn2c(C)n[nH]c2=S)cc(Cl)c1OCC(=O)NC(C)(C)C	98	0	4	-6	29*	3	25*	-4
COc1ccc(NC(=O)c2ccccc2NC(=O)c2ccccc2C(=O)O)c(OC)c1	109	2	-16	-37	22*	4	0	-1
COc1ccc(C(=O)NC(Oc2ccccc2)C(Cl)(Cl)Cl)cc1 (stereo not given)	115	-1	-1	3	21*	4	14	-1
O=c1ccn([C@@H]2O[C@H](CNCC3=Cc4cc(O)ccc4OC3)[C@@H](O)[C@H]2O)c(=O)[nH]1	nt	nt	-8	-7	20*	nt	1	-5
COc1cc(CN(C(=S)NCC(=O)NC2CCCC2)C2CCCC2)cc(OC)c1OC	91	0	3	-4	23*	0	3	-15
CCC(C)NC(=O)c1ccc(NC(=O)C2=C(C)OCCS2)cc1 (stereo not given)	109	0	7	-2	21*	-2	-1	-7
CCN(Cc1nc2ccccc2c(=O)[nH]1)C(=O)COc1ccccc1-c1ccccc1	83	nt	-1	-6	-16	5	nt	nt
COc1ccc(CCN(C)C(=O)CN2C(=O)NC3(CCCCC3C)C2=O)cc1OC (stereo not given)	96	0	-2	1	4	-1	nt	nt
CN(CCCS(=O)(=O)[O-])c1ccc(/C=C/c2ccc3ccccc3[n+]2C)cc1	90	-29	-9	-18	21*	nt	6	-7
SMILES	Yeast superoxide	HIF act	PLC-gamma1 inh	PLCb3 inh	HGIII-sPLA2 inh	AHR act	sPLA2 confirm	535nm interf
COC(=O)c1ccc(CN2C(=O)[C@]3(OCCC=C[C@H]3C)c3cc(OC)ccc32)cc1	nt	nt	1	2	3	nt	nt	nt
Cc1ccccc1CN1CCCCC(NC(=O)C(C)(C)C)C1=O (stereo not given)	nt	nt	-2	1	5	nt	nt	nt
COc1ccc(NC(=O)CCCNS(=O)(=O)c2ccc3[nH]c(=O)oc3c2)cc1OC	nt	nt	0	-2	6	nt	nt	nt
O=C(NCCc1ccccc1)OCc1cn(Cc2cc(F)cc(F)c2)nn1	nt	nt	-3	-3	7	nt	nt	nt
Cc1nn(C)c(-c2n[nH]c(=S)n2-c2ccccc2)c1Cl	102	1	-4	-6	26*	1	24*	-3
CC(N)c1csc(Nc2ccc(C(=O)c3ccccc3)cc2)n1 (stereo not given)	nt	nt	-91	-126	20*	nt	12	-18
Cc1ccc(O)c(N=Cc2cc(Cc3ccccc3)cc([N+](=O)[O-])c2O)c1	nt	0	7	-5	25*	nt	23*	7.8*
CN(C)c1ccc(NC(=O)Cn2cc3c(n2)CCCC3)cc1	96	2	3	-2	21*	40	17	-3
COc1ccc2sc(/C=C/c3ccccc3O)[n+](C)c2c1	nt	nt	-12	-12	-26	nt	nt	nt
S=C1SC2(CCCCCC2)NC2=C1CCCCC2	nt	nt	3	0	19*	nt	25*	3
O=C(NC(=S)NNC(=O)c1ccccc1O)c1cccc([N+](=O)[O-])c1	97	0	1	-6	41*	-1	27*	5
CCOC(=O)c1c(NC(=O)CSc2nnnn2C)sc(C)c1C	98	-1	-2	-3	-13	6	nt	nt
N#Cc1c(Cl)nsc1NN	99	-2	-8	-9	20*	10	19	14*
COC(CNC(=O)c1ccc(N2CCC3(CC2)OCCO3)c([N+](=O)[O-])c1)OC	114	0	1	1	23*	0	3	-9
C=CCn1c(=O)/c(=C/c2ccc(Cl)cc2)s/c1=C(\C#N)c1nnc2n1CCCCC2	nt	nt	0	-8	6	nt	nt	nt
NC(=O)c1ccc[n+](Cc2ccccc2)c1	91	0	3	0	19*	3	1	-6
COc1ccc(CCNC(=O)c2ccc(OCC(=O)N3CCOCC3)c(OC)c2)cc1	100	0	1	-5	4	-1	nt	nt
O=C(/C=C/c1ccc(-c2ccccc2)cc1)NC1=NCCS1	nt	nt	0	0	-2	nt	nt	nt
